In PubChem BioAssay AID1347433 (National Center for Advancing Translational Sciences (NCATS), 2020) one finds Potency data, which are given here for seven molecules.

Records with an inconclusive call do not appear. A call without a number means that no potency is given here. Active and inactive are the calls of the source. Calls follow the shape of the dose curve; as a rule, active = well fitted curve in the direction sought with a large enough effect; inconclusive = small, poorly fitted or top-dose-only effect, or another doubt; inactive = no such curve, though single readings can be large or run the other way.

For this assay, the target named is Single-stranded DNA cytosine deaminase (Homo sapiens) (UniProt Q9GZX7). In words: Confirmatory (Round 2) qHTS assay for inhibitors of Activation Induced Cytidine Deaminase (AID): AID signals. The note with it: AID deamination FRET-based fluorescence assay with UDG, 4 h; series mostly up to 78.4 µM. From the text: Assay Provider (PI) Patricia Gearhart Ph.D. National Institute on Aging National Institute of Health (NIH), Bethesda, MD Assay Provider (PI) Rahul Kohli Ph.D. Perelman School of Medicine University of Pennsylvania, Philadelphia, PA Activation-Induced Deaminase (AID) is a cytosine deaminase which converts cytosine into uracil within stretches of ssDNA. The presence of uracil in DNA initiates a cascade of mutagenic DNA repair to introduce point mutations and DNA double strand breaks. Specific targeting of AID to the immunoglobulin heavy chain loci (Igh) promotes mutagenesis in the antibody variable region for somatic hypermutation (SHM) or switch regions leading to class switch recombination (CSR). However, AID also plays a role in accumulating unnecessary mutations across the genome. Mis-targeting of AID results in the initiation of tumor development and leads to greater drug resistance among cancer cells when continually expressed. To identify an AID inhibitor, a small molecule library will be screened in collaboration with NCATS core facility at NIH. To confirm biological function, inhibitors will be examined in an in vitro murine B-cell activation assay and subsequent secondary validation screens. Top molecules will be further screened to identify inhibitory efficacy against a wild type primary splenocytes assay. Using these approaches, we hope to identify a small molecule with great efficacy and low toxicity for use as a molecular probe to further characterize AID's intricacies, or even as a therapeutic. A FRET based analysis of cytosine deamination, was developed to identify potential inhibitors of AID catalytic activity. This screen has two signal output, Read 1 evaluates the AID inhibition response. The second readout (Read 2) evaluates UDG response and is uses as a counterscreen to exclude false positive inhibitors. Inhibition in AID and inactivity in the UDG signal is the desired outcome for this assay.
Sequence of Single-stranded DNA cytosine deaminase (Homo sapiens) (Q9GZX7 whole entry, looked up): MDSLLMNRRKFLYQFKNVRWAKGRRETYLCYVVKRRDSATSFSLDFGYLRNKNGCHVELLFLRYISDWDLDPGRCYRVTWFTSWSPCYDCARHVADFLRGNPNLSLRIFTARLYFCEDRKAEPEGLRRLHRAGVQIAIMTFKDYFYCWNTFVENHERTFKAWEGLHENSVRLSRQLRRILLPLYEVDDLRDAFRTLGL
PROTOCOL TABLE SEQUENCE No. (e.g., 1, 2, 3, etc.); PARAMETER (e.g., Cells, Incubation, Reagent, etc.); VALUE; DESCRIPTION 1a; Reagent; 3 uL; [4/3x] 1 uM AID/2.67 U/mL UDG 1b; Reagent; 3 uL; 2 U/mL UDG 1c; Reagent; 3 uL; 1 uM AID 2a; Compound; 46 nL; Follow-up plates (0.64 uM - 10 mM) 2b; Control; 46 nL; ATA ([…] - 10 mM) 3; Time; 10 min; incubation at room temperature 4; Reagents; 1 uL; [4x] 250 nM DJC20 / 250 nM DJC23 [Substrate] 5; Time; 4 hr; incubation at room temperature 6; Reagent; 4 uL; [2x] 250 mM NaOH 7; Time; 15 sec; centrifuge at 1000 rpm 8; Time; 30 min; incubation at room temperature 9a; Detection; fluorescence (Read 1: AID); EnVision (PerkinElmer) plate reader, 540 excitation and 590 emission filters 9b; Detection; fluorescence (Read 2: UDG); EnVision (PerkinElmer) plate reader, 560 excitation and 665 emission filters NOTES (numbers refer to sequence above) 1a; Reagents were dispensed in a medium-binding black solid-bottom Greiner plates (789176F) using a BioRptr liquid dispenser. Dispense 3 uL of [4/3x] 1 uM AID (provided by Kohli lab) and [4/3x] 2 U/mL UDG (NEB M0280L) into columns 1, 2, 5 to 48. 1b; Dispense 3 uL of [4/3x] 2 U/mL UDG into column 3. 1c; Dispense 3 uL of [4/3x] 1 uM AID into column 4. 2a; Compound (7-points [uM]: 0.64; 3.2; 16; 80; 400; 2,000; 10,000; […]) double pin-transferred (Dip Factor = 2) using the Kalypsys (Wako USA) pintool equipped with a 1536 pinhead for a final concentration range of 7.32 nM - 114 uM. 2b; 10 mM Aurintricarboxylic Acid (Sigma A1895) (ATA, 8-point, n = 2, 1:2.5 dilution in column 2) double pin-transferred (Dip Factor = 2) using the Kalypsys (Wako USA) pintool equipped with a 1536 pinhead for a [final] range of 186 nM - 114 uM. 3; Room temperature incubation. 4; Dispense 1 uL of substrate mixture from the Kohli lab [4x] […] DJC20 and [4x] 250 nM DJC23 into columns 1 to 48 . 5; Room temperature incubation. 6; Dispense 4 uL of substrate mixture [2x] 250 mM NaOH into columns 1 to 48. 7; Centrifugation step to remove bubbles. […]
For orientation: In qHTS, concentration-response curves come from the screen itself.
As for `O=c1cc2nc(-c3ccccc3)nc(SCCCc3ccncc3)n2[nH]1`, the Potency result is “inactive”.

For the molecule `Cn1ccnc1CCSc1nc(-c2ccccc2)nc2cc(=O)[nH]n12`, the Potency entry is “inactive”.

Take `CN1CCN(CCCSc2nc(-c3ccccc3)nc3cc(=O)[nH]n23)CC1`: the Potency entry was “inactive”.

Consider `O=c1cc2nc(-c3ccccc3)nc(SCCCn3ccnc3)n2[nH]1`, for which the Potency result is “inactive”.

With `O=C(O)C1=CC(=C(c2ccc(O)c(C(=O)O)c2)c2ccc(O)c(C(=O)O)c2)C=CC1=O`, the Potency is 2240 nM (active).

Turning to `Cc1noc(C)c1CCSc1nc(-c2ccccc2)nc2cc(=O)[nH]n12`, the Potency result was “inactive”.

As to `O=c1cc2nc(-c3ccccc3)nc(SCCN3CCC(F)(F)CC3)n2[nH]1`, the Potency result is “inactive”.
